BLM inh-1: inhibitors of human Bloom syndrome helicase BLM; Potency, µM (titrated, usually from 56.1 µM), without a hit: top-dose activity change, negative = inhibition, most hits filed as inhibitors; recombinant BLM DNA unwinding, fluorescence dequenching; P54132; hit rate 0.2% among 350,000;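 also: plate controls were vehicle for no effect and no enzyme for full effect; nearly all actives have a fitted effect of over 35% in size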
APE1 inh: APE1 (human) endonuclease inhibition | P27695 | Potency, µM (highest dose often 65.8 µM), without a hit: at the top dose activity change, negative = inhibition, most hits filed as inhibitors | recombinant APE1, TAMRA/BHQ-2 abasic DNA cleavage fluorescence | AID 2517 | hit rate 0.35% among 350,000;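 also: plate controls were vehicle for no effect and reference inhibitor for full effect; nearly all actives have a fitted effect of over 55% in size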
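Measures dequenching upon AP-site incision of a 5'-TAMRA/3'-BHQ-2 THF-containing duplex, 50 nM; human APE1 0.75 nM after 15 min room-temperature exposure to compound; kinetic three-point read at one-minute spacing.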
FEN1 inh-1: inhibitors of human flap endonuclease 1. Recombinant FEN1 flap cleavage, fluorescence, 15 min. Potency, µM (doses to about 114 µM), inactives show at the highest dose activity change, negative = inhibition, most hits filed as inhibitors. hit rate 0.35% among 390,000. AID 588795; also: % is scaled to controls: 0 for no effect and ±100 for the full control effect; nearly all actives have a fitted effect of over 65% in size
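Nuclease activity of 10 nM FEN1 was measured after 15 min of room-temperature exposure to titrated compounds, by adding 50 nM flap substrate and reading plates at 0 and 15 min.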
TDP1 block: inhibitors of human tyrosyl-DNA phosphodiesterase TDP1. recombinant TDP1, AlphaScreen DNA substrate cleavage. hit rate 0.28% among 350,000. Q9NUW8. AID 485290. Potency, µM (highest dose often 130 µM), without a hit: at the highest dose activity change, negative = inhibition, hits mostly inhibitors; also: % is scaled to controls: 0 for no effect and ±100 for the full control effect; nearly all actives have a fitted effect of over 40% in size
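Steps: enzyme plus compound, 15 min RT; add biotin/phosphotyrosine-FITC oligonucleotide (15 nM final), react 5 min; add donor/acceptor beads (10 ug/ml final), 10 min; read AlphaScreen. Tdp1 at 1 nM final.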
RECQ1 inh-1: inhibitors of human RECQ1 DNA helicase. P46063. RECQ1 DNA unwinding, red fluorescence kinetic read. Potency, µM (top dose mostly 57.3 µM), inactives show at the top dose activity, negative = inhibition, hits mostly inhibitors. hit rate 0.54% among 240,000;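 also: plate controls were vehicle for no effect and no enzyme for full effect; nearly all actives have a fitted effect of over 30% in size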
Target sequence (P46063 whole entry, looked up): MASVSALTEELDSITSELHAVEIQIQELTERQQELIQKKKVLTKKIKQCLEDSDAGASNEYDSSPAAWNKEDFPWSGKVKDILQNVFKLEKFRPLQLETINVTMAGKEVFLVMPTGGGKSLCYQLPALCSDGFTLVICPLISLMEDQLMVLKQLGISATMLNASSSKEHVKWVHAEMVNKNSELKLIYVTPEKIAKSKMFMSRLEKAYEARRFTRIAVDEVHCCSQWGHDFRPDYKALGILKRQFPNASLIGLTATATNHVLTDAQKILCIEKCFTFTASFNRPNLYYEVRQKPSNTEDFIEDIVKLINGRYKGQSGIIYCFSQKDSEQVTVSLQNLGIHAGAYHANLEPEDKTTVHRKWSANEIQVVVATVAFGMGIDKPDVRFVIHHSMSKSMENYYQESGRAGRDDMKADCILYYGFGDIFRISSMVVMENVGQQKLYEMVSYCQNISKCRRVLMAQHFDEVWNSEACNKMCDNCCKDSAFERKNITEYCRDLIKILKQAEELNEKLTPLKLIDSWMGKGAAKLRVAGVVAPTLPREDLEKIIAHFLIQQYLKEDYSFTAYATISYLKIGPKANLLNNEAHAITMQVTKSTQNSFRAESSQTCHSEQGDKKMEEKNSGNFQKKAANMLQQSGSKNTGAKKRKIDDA
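50 nM RECQ1T1 preincubated 15 min with compound in Tris pH 8.0 buffer with MgCl2, DTT, Tween-20 and 2.5 ug/ml poly(dI-dC); started with 200 nM TAMRA/BHQ-2 forked duplex and 2 mM ATP. Unwinding read as fluorescence (525/598 nm), two reads 2 h apart.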
BLM inh-2: confirmation of inhibitors of human Bloom syndrome helicase BLM; Potency, µM, without a hit: max response, negative = inhibition, hits mostly inhibitors; shares compounds with BLM inh-1; AID 2585; hit rate 40% among 220; BLM DNA unwinding, fluorescence quenching, biochemical;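 also: strand separation dequenches TAMRA so unwinding raises red fluorescence; series mostly up to about 69 µM; % is scaled to controls: 0 for no effect and ±100 for the full control effect; nearly all actives have a fitted effect of over 45% in size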
RECQ1 inh conf: confirmation of human RECQ1 helicase inhibitors. shares compounds with RECQ1 inh-1. RECQ1 helicase DNA unwinding, fluorescence. Potency, µM (series often up to 229 µM), for the others: top-dose activity change, negative = inhibition, hits mostly inhibitors. hit rate 28% among 610. AID 2708; also: % is scaled to controls: 0 for no effect and ±100 for the full control effect; nearly all actives have a fitted effect of over 45% in size
RECQ1 ADP FP: displaces ADP in a fluorescence polarization counter-screen for RECQ1 hits. shares compounds with RECQ1 inh-1. ADP fluorescence polarization displacement counterscreen. Potency, µM (top dose mostly 228 µM), without a hit: at the highest dose activity change, negative = inhibition, hits mostly inhibitors. hit rate 27% among 530. AID 2711; also: % is scaled to controls: 0 for no effect and ±100 for the full control effect; nearly all actives have a fitted effect of over 45% in size
RECQ1 inh-2: blocks human RECQ1 DNA unwinding; shares compounds with RECQ1 inh-1; recombinant RECQ1 DNA unwinding, red fluorescence; Potency, µM (highest dose often 119 µM), without a hit: at the highest dose activity, negative = inhibition, actives largely listed as inhibitors; hit rate 15% among 1,100; also: % is scaled to controls: 0 for no effect and ±100 for the full control effect; nearly all actives have a fitted effect of over 50% in size
FEN1 inh-2: confirmation of human FEN1 inhibitors; shares compounds with FEN1 inh-1; FEN1 flap cleavage, TAMRA/BHQ2 fluorogenic DNA substrate; Potency, µM, most hits filed as inhibitors; hit rate 79% among 880; AID 720498; also: nearly all actives have a fitted effect of over 60% in size
An asterisk follows results filed as active; i = inactive; ? = inconclusive; / = no result given; [ ] = dose if it differs, or a comment. Shown are actives, neighbours in structure and some others; about 0.92% of the full set was active somewhere. Calls follow the shape of the dose curve; as a rule, active = well fitted curve in the direction sought with a large enough effect; inconclusive = small, poorly fitted or top-dose-only effect, or another doubt; inactive = no such curve, though single readings can be large; an effect the other way counts as inactive or inconclusive. Potency is read from the fitted curve at half-maximal effect.

SMILES | BLM inh-1 | APE1 inh | FEN1 inh-1 | TDP1 block | RECQ1 inh-1 | RECQ1 inh-2 | others
CNC(=O)COC(=O)c1c2c(nc3ccccc13)CCC2 | -12% | -5% | ? | / | ? | ?
COc1ccc(-c2nc3cnc(OC)nc3n(-c3ccccc3)c2=O)cc1 | -4% | -4% | / | / | 8% | /
C/C(CC(=O)N1CCN(C=O)CC1)=N\NC(=O)c1ccc([N+](=O)[O-])cc1 | -5% | 6% | 0% | 3% | -12% | /
Cc1cccc(NC(=O)c2c(N)sc3c2CCC(C)C3)c1 (configuration not stated) | -4% | / | -8% | / | / | /
CCNc1cc(N2CCN(C3CCCCC3)CC2)c2noc3c2c1C(=O)c1ccccc1-3 | -3% | / | 6% | 9% | / | /
O=C(Nc1cc2c(cc1C(=O)c1ccc(Br)cc1)OCCO2)c1ccc(Cl)cc1 | -7% | / | -29% | 3%[2.28 µM] | / | /
Cc1c(Cl)cccc1-n1ncc(C(=O)NCCN2CCN(C)CC2)c1C1CCN(C(=O)OC(C)(C)C)CC1 | 3% | / | -4% | -2% | / | /
Cc1c(O)ccc(/C=N/Nc2nc(-c3cccnc3)nc3ccccc23)c1O | ? | -2% | ? | 3% | 20µM* | / | BLM inh-2=24µM*;RECQ1 inh conf=?;RECQ1 ADP FP=27%[91.9 µM]
Cc1ccc2onc(CC(=O)N3CCN(c4ccc(F)cc4)CC3)c2c1 | -6% | / | -14% | -3% | / | /
COc1ccc(-c2coc3cc(O)ccc3c2=O)cc1 | 0% | -4% | 18% | 11%[56.1 µM] | 0% | /
CCCN(C(=O)c1cc2c(s1)CCC2)c1c(N)n(Cc2ccccc2)c(=O)[nH]c1=O | 14µM* | ? | -2% | / | 22µM* | -11% | BLM inh-2=?;RECQ1 inh conf=40µM*;RECQ1 ADP FP=17%[91.9 µM]
COc1ccc(NS(=O)(=O)c2cc([N+](=O)[O-])ccc2NN=Cc2ccccc2OCC(=O)O)cc1 | / | -2% | 8% | 2% | / | /
COc1ccccc1/C=c1\sc2nc(-c3ccccc3OC)nn2c1=O | 0% | -4% | 0% | 4% | -9% | /
Cc1nc(N2CCOCC2)c2c(C(=O)NCCc3ccccc3)c(C)oc2n1 | 2% | / | 13% | 3% | / | /
CC(=O)n1cc([C@@H]2C=C(C(=O)NCc3ccccc3)O[C@H](OCc3ccc(CO)cc3)C2)c2ccccc21 | 1% | 17% | -23% | / | -12% | /
C/C(=N\N1CCN(c2ccccc2)CC1)c1cccs1 | -1% | 1% | 2% | / | -6% | /
Fc1cc(F)c2nc(Nc3nc4cc5c(cc4s3)OCO5)sc2c1 | 10µM* | 9% | ? | ? | ? | / | BLM inh-2=?;FEN1 inh-2=43*
Cc1cccc(/C(N)=N/OC(=O)CCCN2C(=O)c3ccccc3C2=O)c1 | -4% | 0% | -5% | 1% | -6% | /
COc1cc(C2NCC(c3ccc(Cl)cc3Cl)c3c2[nH]c2ccccc32)cc(OC)c1OC (configuration not stated) | -14% | -5% | -3% | 5% | ? | -23%
CCN(CC)C(=O)CSc1nc2ccc(NC(=O)CSc3nccn3C)cc2s1 | -12% | 0% | -12% | 3% | 20µM* | -13% | RECQ1 inh conf=?;RECQ1 ADP FP=?
O=C(COc1cccnc1[N+](=O)[O-])c1ccc(Cl)s1 | -24% | ? | ? | 1% | ? | ?
Cc1cc(C(Br)(Br)Br)nc2ccccc12 | / | / | -17% | / | / | /
CCOC(=O)c1sc(N2C(=O)c3oc4ccc(F)cc4c(=O)c3C2c2ccc(O)cc2)nc1C (configuration not stated) | -5% | / | -5% | 1% | / | /
COc1cccc(OC)c1-c1nn2c(-c3cc(-c4ccccc4)n[nH]3)nnc2s1 | 28µM* | ? | 28µM* | -8% | 11µM* | / | BLM inh-2=?;RECQ1 ADP FP=91%[91.9 µM]
O=C(NCCc1ccc(Cl)cc1)c1cc2c(s1)-c1ccccc1OC2 | ? | / | -14% | -1% | / | /
SMILES | BLM inh-1 | APE1 inh | FEN1 inh-1 | TDP1 block | RECQ1 inh-1 | RECQ1 inh-2 | others
Cc1ccc(-n2cccc2/C=C2\C(=N)N3N=C(c4ccco4)SC3=NC2=O)cc1 | 20µM* | 10µM* | 22µM* | 56µM* | ? | ? | BLM inh-2=29µM*;FEN1 inh-2=43*
O=C1CCN(CCc2ccccc2)CCN1C(CSc1ccc(Br)cc1)Cc1ccccc1 (configuration not stated) | -11% | -7% | -3% | 9% | -11% | /
O=C(O)c1ccnc2c(O)cccc12 | / | -10% | / | / | / | /
CC(C)Nc1oc(-c2ccccc2)nc1-c1cccc2ccccc12 | 2% | -4% | / | 8% | -2% | /
Cc1ccc2sc(C)[n+](CCCS(=O)(=O)[O-])c2c1 | -4% | -3% | -2% | -10% | 3.5µM* | / | RECQ1 inh conf=9%[114 µM];RECQ1 ADP FP=8%[91.9 µM]
Nc1ccc(N2CCCCC2)c2nonc12 | 22µM* | -3% | ? | 3% | ? | -2% | BLM inh-2=1%
CCOC(=O)CCc1cc(F)c(S(=O)(=O)N2CCN(S(=O)(=O)c3ccc4c(c3)OCCO4)CC2)cc1F | / | / | / | 0% | / | /
O=C(O)CCC(=O)N1CCc2cc(S(=O)(=O)N3CCCCC3)ccc21 | -3% | 6% | -13% | 2% | 9% | / | RECQ1 inh conf=-2%;RECQ1 ADP FP=12%
Nc1ccc(C(=O)O)c(O)c1 (tested in a mixture with another compound) | -4% | 0% | / | 20%[56.1 µM] | -3% | /
CC1CC[C@@]23CCC4(C)[C@@]5(C)CCC6C(C)(C)C(=O)CC[C@@]6(C)C5C=C[C@@]4(OC2=O)C3C1C (some centres not stated) | 3% | 5% | / | 13%[56.1 µM] | 0% | /
Oc1ccc(NCc2cccc(OCc3ccc(F)cc3)c2)cc1 | 14µM* | 5% | ? | 8% | ? | -18% | BLM inh-2=?

Screens deposited in PubChem by National Center for Advancing Translational Sciences (NCATS).
